Only some compounds are listed: those with a hit (about 3.5% of all), similar ones and a draw of the others.
Bead autofluor = counter-screen for toxin protease inhibitors: compound fluorescence; compound autofluorescence counterscreen, microsphere flow cytometry; hits give high values; fluorescence intensity (no concentration beside the values); actives 3.1% (n = 360,000); AID 624483; in the data active = fluorescence intensity above about 16000; inconclusive = no clear call, values can overlap the other calls
BoNT-A LC inh2 = blocks Botulinum neurotoxin A light chain protease | AID 588499 | multiplex microsphere protease substrate cleavage, flow cytometry | inhibition, % at 10 µM | actives 0.17% (n = 360,000); note: plate controls were buffer without enzyme for full effect and enzyme alone for no effect
Vc quorum ag = inducers of Vibrio cholerae quorum light production without autoinducers. AID 588436. actives 0.16% (n = 350,000). activation, % at 18.7 µM. V. cholerae BH1578 lux reporter, luminescence, 6 h; in the data active = activation mostly above about 9.7%, no sharp cut-off; inconclusive = no clear call, values can overlap the other calls; inactive = mostly below about 3.7%
BoNT-F LC inh = inhibitors of Botulinum neurotoxin F light chain protease | Multiplex microsphere protease cleavage assay, flow cytometry | inhibition, % at 10 µM | actives 0.22% (n = 360,000) | AID 588497; in the data active = inhibition above about 35%, passing the limit was not always enough; inconclusive = no clear call, values can overlap the other calls; note: plate controls were buffer without enzyme for full effect and enzyme alone for no effect
Anthrax LF prot = anthrax lethal factor protease inhibition; P15917; multiplex microsphere protease cleavage assay, LF; inhibition, % at 10 µM; actives 0.12% (n = 360,000); note: plate controls were buffer without enzyme for full effect and enzyme alone for no effect
Starred values were filed as active, the others as inactive; ! = a repeat was not active. Cut-off read from the data, not from the text of the source, unless noted: active = inhibition above about 30%; inconclusive = no clear call, values can overlap the other calls; inactive = below that.

What do the screens show for `Oc1ccc(CN2CCCCC2)c2cccnc12`?
Bead autofluor: 9628; BoNT-A LC inh2: -1.7; Vc quorum ag: -0.4; BoNT-F LC inh: -24.4; Anthrax LF prot: -2.1

What do the screens show for `C/C(=N\NC(=O)C1CC1)c1ccccc1O`?
Bead autofluor: 3299; BoNT-A LC inh2: -0.3; Vc quorum ag: inactive; BoNT-F LC inh: 1.9; Anthrax LF prot: -5.4

Results for CC1Oc2ccccc2N(CC(=O)NCC2CCCO2)C1=O (configuration not stated) ?
Bead autofluor: 23344*; BoNT-A LC inh2: 0.4; Vc quorum ag: 0.6; BoNT-F LC inh: 1.8; Anthrax LF prot: 0.4

Results for C(=N\Nc1nc(-c2ccccc2)cs1)/c1ccco1 ?
Bead autofluor: 2317; BoNT-A LC inh2: -0.1; Vc quorum ag: inactive; BoNT-F LC inh: -6.5; Anthrax LF prot: -2.7

Results for CC(C)c1ccccc1OS(N)(=O)=O ?
Bead autofluor: 3721; BoNT-A LC inh2: 0.0; Vc quorum ag: 4.5; BoNT-F LC inh: 8.0; Anthrax LF prot: 2.2

What do the screens show for `Cc1cc(C)c(S(=O)(=O)Nc2ccccc2)c(C)c1`?
Bead autofluor: 3493; BoNT-A LC inh2: -0.3; Vc quorum ag: inactive; BoNT-F LC inh: 4.1; Anthrax LF prot: -5.8

How did CC(C)NC(=O)CSc1nc(Cc2ccccc2)nc2ccccc12 do in these assays?
Vc quorum ag: -1.3

How did O=C(NC(NCc1ccccn1)(C(F)(F)F)C(F)(F)F)c1ccco1 do in these assays?
Bead autofluor: 22419*; BoNT-A LC inh2: -0.1; Vc quorum ag: -0.2; BoNT-F LC inh: 0.4; Anthrax LF prot: 1.9

Results for CCC(NC(=O)NCc1ccc2c(c1)OCO2)(C(F)(F)F)C(F)(F)F ?
Bead autofluor: 16887*; BoNT-A LC inh2: inconclusive; Vc quorum ag: -1.4; BoNT-F LC inh: 17.9; Anthrax LF prot: 0.9

How did Cc1c(OCc2nn[nH]n2)ccc2c(-c3ccccc3)cc(=O)oc12 do in these assays?
Bead autofluor: 9006; BoNT-A LC inh2: -1.0; Vc quorum ag: inactive; BoNT-F LC inh: -12.7; Anthrax LF prot: -3.4

Results for Cc1scc(C(=O)NCc2ccco2)c1-c1ccccc1 ?
Bead autofluor: 20412*; BoNT-A LC inh2: 4.8; Vc quorum ag: inactive; BoNT-F LC inh: 4.3; Anthrax LF prot: -2.7

What do the screens show for `Cn1cccc1Cc1nnc(SCC(=O)NCc2ccccc2)n1-c1ccc(F)cc1`?
Bead autofluor: 5706; BoNT-A LC inh2: -0.3; Vc quorum ag: -0.2; BoNT-F LC inh: -2.4; Anthrax LF prot: -7.4

What do the screens show for `COc1ccc(NC(=O)c2cccnc2)c(OC)c1`?
Bead autofluor: 20616*; BoNT-A LC inh2: inconclusive; Vc quorum ag: inactive; BoNT-F LC inh: 2.5; Anthrax LF prot: -0.8

What do the screens show for `NS(=O)(=O)c1cc2c(cc1Cl)NCNS2(=O)=O`?
Bead autofluor: 6106; BoNT-A LC inh2: 0.9; Vc quorum ag: 23.8*; BoNT-F LC inh: 11.0; Anthrax LF prot: -1.0

What do the screens show for `CCOc1ccc(-c2nc[nH]c2[N+](=O)[O-])cc1`?
Bead autofluor: 3600; BoNT-A LC inh2: -0.8; Vc quorum ag: inactive; BoNT-F LC inh: -7.5; Anthrax LF prot: -5.2

Results for CNC(=O)CSc1nc2nn(-c3ccccc3)c(=O)c-2c2n1CCCCC2 ?
Bead autofluor: 21375*; BoNT-A LC inh2: -3.2; Vc quorum ag: -1.0; BoNT-F LC inh: -1.5; Anthrax LF prot: -0.8

How did O=C(NCCCNCc1ccccc1)c1ccccn1 do in these assays?
Bead autofluor: 24330*!; BoNT-A LC inh2: -0.4; Vc quorum ag: -5.6; BoNT-F LC inh: -9.0; Anthrax LF prot: 1.5

How did O=c1[nH]c(=S)n(CCC2=CCCCC2)c(O)c1C=NCCCn1ccnc1 do in these assays?
Vc quorum ag: -0.3

How did N#Cc1nc(-c2ccc(OCc3ccccc3)cc2)oc1NCCCn1ccnc1 do in these assays?
Bead autofluor: 2679; BoNT-A LC inh2: -0.2; Vc quorum ag: inactive; BoNT-F LC inh: -12.9; Anthrax LF prot: -13.4

How did N#Cc1c(-c2ccncc2)c2c([nH]c1=S)CCCC2 do in these assays?
Bead autofluor: 2746; BoNT-A LC inh2: 0.5; Vc quorum ag: inactive; BoNT-F LC inh: 1.2; Anthrax LF prot: -0.5

What do the screens show for `Cc1cc(/C=N/n2cnnc2)c(C)n1-c1ccccc1`?
Bead autofluor: 2943; BoNT-A LC inh2: -0.5; Vc quorum ag: -1.4; BoNT-F LC inh: 10.0; Anthrax LF prot: -0.3

Results for CN(Cc1ccccc1)c1ncnc2c1cnn2-c1ccccc1 ?
Bead autofluor: 22100*; BoNT-A LC inh2: 4.4; Vc quorum ag: -2.0; BoNT-F LC inh: 4.8; Anthrax LF prot: -1.7

Results for CCOCCCNC(=O)C1CC(=O)N(CCc2ccc(C)cc2)C1 (configuration not stated) ?
Bead autofluor: 3497; BoNT-A LC inh2: 1.2; Vc quorum ag: 0.2; BoNT-F LC inh: -16.2; Anthrax LF prot: 1.7

What do the screens show for `CCC(CC)C(=O)Nc1cccc(C(=O)NCCc2ccc(S(N)(=O)=O)cc2)c1`?
Bead autofluor: 23028*; BoNT-A LC inh2: -1.2; Vc quorum ag: inactive; BoNT-F LC inh: -0.4; Anthrax LF prot: 1.0

What do the screens show for `O=C(c1cccs1)N1CCN(C2CCCCC2)CC1`?
Bead autofluor: 20556*; BoNT-A LC inh2: inconclusive; Vc quorum ag: -6.0; BoNT-F LC inh: 3.8; Anthrax LF prot: -3.6

How did O=C(CS(=O)c1ccc(C(F)(F)F)cc1[N+](=O)[O-])Oc1ccc(Cl)cc1 (configuration not stated) do in these assays?
Bead autofluor: 22500*; BoNT-A LC inh2: -0.7; Vc quorum ag: inactive; BoNT-F LC inh: 0.3; Anthrax LF prot: -7.3

What do the screens show for `NC(=O)c1cc[n+](CC(=O)NC(=O)Nc2ccccc2)cc1`?
Vc quorum ag: inactive

Results for Cc1ccc(NC(=O)CSCC(=O)OC(C)C(=O)Nc2ccc(S(N)(=O)=O)cc2)c(C)c1 (configuration not stated) ?
Bead autofluor: 4945; BoNT-A LC inh2: 0.1; Vc quorum ag: inactive; BoNT-F LC inh: -3.1; Anthrax LF prot: -0.1

How did CN(Cc1nc(-c2ccncc2)no1)S(=O)(=O)c1ccc(Cl)cc1 do in these assays?
Bead autofluor: 21129*; BoNT-A LC inh2: 2.0; Vc quorum ag: inactive; BoNT-F LC inh: 2.8; Anthrax LF prot: -3.6

Results for CCc1ccc(C(=O)COC(=O)C2CCN(c3ccc(C(F)(F)F)cn3)CC2)cc1 ?
Bead autofluor: inconclusive; BoNT-A LC inh2: 6.6; Vc quorum ag: -1.2; BoNT-F LC inh: 5.5; Anthrax LF prot: inconclusive

How did O=C(CCCc1nc(-c2ccc(Cl)cc2)no1)N1CCOCC1 do in these assays?
Bead autofluor: 5296; BoNT-A LC inh2: 0.0; Vc quorum ag: -0.3; BoNT-F LC inh: -5.7; Anthrax LF prot: 3.4

How did C#CCn1c(S(=O)(=O)Cc2ccc(C)cc2)nc(-c2ccccc2)c1-c1ccccc1 do in these assays?
Bead autofluor: 17325*; BoNT-A LC inh2: 11.3; Vc quorum ag: inactive; BoNT-F LC inh: 13.5; Anthrax LF prot: -1.8

Assay outcomes deposited in PubChem BioAssay by several laboratories.
